This is an account of results in PubChem BioAssay (NCI).

Molecules are shown by their SMILES. Several values for one entry are separate records, joined by “and”; a condition that tells them apart may be missing. Equal entries are not always repeated. The panel holds about 83,000 compounds, 20% with a hit somewhere; the sample as a whole holds those more often.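 A percent growth of 40 corresponds to 60% growth inhibition; 0 means no net growth; -100 means all cells died. Active threshold: below 10.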 Values without a mark were called inactive. Activity calls are given as the source filed them.

The first assay relates to NCI/ADR-RES ovarian. Briefly: NCI-60 one-dose screen, 48 h (100 = growth as untreated, 0 = no growth, -100 = all killed). As to conditions: 10 µM. How it is done: Growth inhibition of the NCI/ADR-RES human […] tumor cell line is measured as a screen for anti-cancer activity. Cells are grown in 96 well plates and exposed to the test compound for 48 hours. Compounds are tested at a single concentration, which is 10^-5 M for most compounds. The reported endpoint is percent growth (GI% or GIPRCNT), where numbers from 0 - 100% represent growth inhibition, and numbers from -100% - 0 represent cell death. For example, a value of 40 represents 60% growth inhibition. A value of 0 means no net growth occurred over the course of the experiment. A value of -40 indicates 40% of cells at the beginning of the experiment died by the end of the experiment. A value of -100 means all cells are dead at the end of the experiment.
NCI-60 Human Tumor Cell Lines Screen was performed using the standard one-dose NCI protocol, which is described in more detail at https://dtp.cancer.gov/discovery_development/nci-60/default.htm.
Compounds with GIPRCNT values below 10 were considered active. Activity score was based on GIPRCNT using the following formula: […]
Score is 0 for GIPRCNT values of 100 or above, 50 for GIPRCNT values of 0, and 100 for GIPRCNT values of -100.
On to `S=c1nc[nH]c2nc[nH]c12`, for which the growth was 22.8%.

The same assay, now with this note: 10 µM unless noted.
Regarding `COc1ccc(-n2[nH]c3c(cnc4ccccc43)c2=O)cc1`, the growth is 78.5% and 101%.

For `CCNC1=CC(=O)c2ncccc2C1=O`, the growth is 56%.

Take `Cc1cnc(N)s1`: the growth was 101%.

Regarding `CC(=O)Nc1cscc1NC(C)=O`, the growth was 98.9%.

Take `CS(=O)(=O)c1nsc(N)n1`: the growth was 104%.

For `CCOP(C)(=O)/C(Cc1ccc(OC)c(OC)c1)=N\O` (stereo not given), the growth is 95.7%.

As to `COc1ccc(CCN=Cc2ccc(Cl)cc2)cc1OC`, the growth was 106%.

As to `COc1ccc(CCn2cnn3c(=O)c4ccccc4nc3c2=O)cc1OC`, the growth is 101% and 107%.

Regarding `CCN(CC)C(CC(=O)c1ccccc1)C(=O)c1ccccc1` (stereo not given), the growth was 101%.

For `CCCCNC(=O)c1ccccc1C`, the growth was 99.3%.

`Nc1ccc2ccc(NS(=O)(=O)N3CCCCC3)cc2c1`: the growth was -24.8% (active).

`O=C(NC(CSSCC(NC(=O)OCc1ccccc1)C(=O)O)C(=O)O)OCc1ccccc1` (stereo not given): the growth is 97.2% and 101%.

For the molecule `O=C(Nc1ccccc1)OCC(CN1CCCCC1)OC(=O)Nc1ccccc1` (stereo not given), the growth is 85.6% and 96.1%.

`CC(C)=NOC(C)C(=O)O` (stereo not given): the growth is 99.6%.

`Cc1cc2ccccc2c2cc3ccccc3cc12`: the growth was 98.8%.

Turning to `O=[N+]([O-])c1cccc(N=Cc2ccccc2)c1`, the growth is 108%.

As to `CC(CN(C)C)CN1c2ccccc2Sc2ccccc21` (stereo not given), the growth was 79.2% and 85.1% and 81.4%.

Regarding `CC(=O)/C(N=Nc1ccc(S(=O)(=O)c2ccc(N=N/C(C(C)=O)=C(/C)O)cc2)cc1)=C(\C)O`, the growth was 102%.

For `Cc1cc(Cl)nc(Nc2ccccc2)n1`, the growth was 100%.

For the molecule `COc1cc(NCCCCCNC(C)C)c2ncccc2c1`, the growth was 91.5% and 93.7%.

Take `CCOC(=O)CN1CCC(C(=O)OCC)CC1`: the growth was 110%.

In the case of `S=c1ccc2ccccc2[nH]1`, the growth was 107% and 110%.

In the case of `OC(CC(c1ccccc1)c1cccc2ccccc12)(c1ccccc1)c1ccccc1` (stereo not given), the growth was 76.2% and 70.3%.

For the molecule `Oc1cccnc1CN1CCOCC1`, the growth was 106% and 94.6%.

On to `Cc1onc(-c2c(F)cccc2Cl)c1-c1ncc(-c2ccc(Cl)cc2)o1`, for which the growth is 57.4% and 27.2%.

As to `Nc1ccccc1SC(CC(=O)c1ccccc1)c1cccc([N+](=O)[O-])c1` (stereo not given), the growth was 91.4% and 92.9%.

Regarding `O=C1C=CC[C@H](/C=C/c2ccccc2)O1`, the growth was 34% and 28.9%.

For `O=C(O)C1CSCN1` (stereo not given), the growth is 108% and 87.2%.

`OCCSc1ccc(Cl)cc1`: the growth was 108% and 102%.

Turning to `COC(=O)c1ccccc1Cl`, the growth is 109%.

In the case of `C(#CCN1CCOCC1)CCCN1CCOCC1`, the growth is 105% and 104%.

On to `Cc1c(Cl)cc(Cl)c(N)c1Cl`, for which the growth is 105%.

For the molecule `Cc1cccc(Cl)c1N`, the growth is 101%.

Regarding `CCOC(=O)c1ccc(N2C(=O)C(Cl)(c3ccccc3)C2c2ccco2)cc1` (stereo not given), the growth is 91.3%.

As for `O=C(NC(=O)c1ccc(F)c(Cl)c1)NC1CC1`, the growth is 107% and 103%.

Consider `CC(C)(C)OC(=O)NCCc1ccc(N)cc1`, for which the growth is 99.2%.

With `c1ccc2c[n+](Cc3ccc4ccccc4n3)ccc2c1`, the growth was 102%.

As for `CCCCC/C(C)=N\NC(N)=S`, the growth was 48.8%.

Staying with this assay, now noted: 50 µM.
Turning to `S=c1nc[nH]c2nc[nH]c12`, the growth was 24.9%.
